# Tested on: T1, MEK5
# T1 construct: gene MAP2K5
# 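Further: kd values determined as follow-up on hits from a single-replicate KINOMEscan panel screen.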
row,Compound,Kd
1,COc1cccc(NC(=O)NC2CCN(c3ccnc(Nc4ccc(F)cc4)n3)C2)c1 (stereo not shown) [GSK1379721],500 nM
2,COc1cc(Nc2nccc(N3CCC(NC(=O)Nc4cc(C)ccc4C)C3)n2)cc(OC)c1OC (stereo not shown) [GSK1379762],53 nM
3,Cc1ccc(C(=O)Nc2ccc(Nc3ccnc4cc(-c5ccccn5)ccc34)cc2O)cc1.Cl [GW440146],4.7 nM
4,Cl.O=C(Nc1cccc(-c2nn3ncccc3c2-c2ccnc(Nc3cccnc3)n2)c1)c1c(F)cccc1F [GSK312879],230 nM
5,COc1cc2ncnc(Nc3ccc4nc(-c5ccccc5)[nH]c4c3)c2cc1OC.Cl [GW282450],670 nM
6,COc1ccc(Nc2nccc(-c3cccc(NC(=O)c4cc5cc(F)ccc5[nH]4)c3)n2)cc1 [GSK1229782],200 nM
7,COc1cc2nccc(Nc3ccc(NC(=O)c4ccc(C)cc4)c(O)c3)c2cc1OC.Cl [GW440132],8.7 nM
8,COc1ccc(CNC(=O)NC2CCN(c3ccnc(Nc4cc(OC)c(OC)c(OC)c4)n3)C2)cc1 (stereo not shown) [GSK1379748],95 nM
9,Cn1cncc1-c1ccc2ncnc(Nc3ccc(OCc4ccccc4)cc3)c2c1 [GW320571],450 nM
10,Cl.NC(=O)c1cccc(Nc2nccc(Nc3ccc(Oc4cccc(Cl)c4)c(Cl)c3)n2)c1 [GW659008],34 nM
11,Fc1cc(Cl)ccc1Nc1ccnc2cc(-c3ccc(CN4CCCCC4)o3)ccc12 [GW560116],890 nM
12,CC(C)(C)c1ccc(C(=O)Nc2cn3cc(-c4cccnc4)ccc3n2)cc1,190 nM
13,COc1cc2ncn(-c3cc(OCC4CCCO4)c(C(N)=O)s3)c2cc1OC (stereo not shown) [GSK204607],81 nM

# Source: paper PMC5540273 (PLoS ONE, 2017)
